In assay [1] the target is T1, Tyrosine-protein phosphatase non-receptor type substrate 1 (Homo sapiens) + Leukocyte surface antigen CD47 (Homo sapiens) (UniProt P78324+Q08722). Briefly: CD47-SIRPalpha protein protein interaction - LANCE assay qHTS validation (AID 1347057; active means well fitted curve in the direction sought with a large enough effect in the signal ratio, with a control signal flat, not every such curve was filed as active; the % refers to the signal ratio; further: series mostly up to about 38 µM; 0% is about no effect). In a few lines: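 Inhibition of soluble CD47/SIRPalpha ectodomain association by titrated compounds, measured as 665/615 nm time-resolved FRET ratio after sequential 30 min room-temperature incubations.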

Assay [2] deals with T1, Tyrosine-protein phosphatase non-receptor type substrate 1 (Homo sapiens) + Leukocyte surface antigen CD47 (Homo sapiens). Briefly: CD47-SIRPalpha protein protein interaction - HTRF assay qHTS validation (AID 1347058; active means well fitted curve in the direction sought with a large enough effect in the signal ratio, not every such curve was filed as active; the % refers to the signal ratio; further: series mostly up to about 38 µM; 0% is about no effect). In a few lines: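 Soluble extracellular domains (6His-CD47, Avi-tag-biotinylated SIRPalpha) in PBS pH 7.4 with 0.05% IGEPAL CA-630. Compounds were preincubated 30 min at RT with CD47 and anti-His-Eu, then SIRPalpha and SAV-XL665 were added. TR-FRET 665/615 ratio.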

Assay [3] has the same target. The experiment in a line: CD47-SIRPalpha protein protein interaction - Alpha assay qHTS validation (AID 1347059).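 Further: bead proximity luminescence from CD47 binding SIRPalpha after compound preincubation with SIRPalpha.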 Further: potency means the concentration at half of the fitted maximal effect. On activity change, negative = inhibition: on the % scale 0 is the no-effect control and ±100 the full control effect. In a few lines: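 SIRPalpha-biotin 25 nM + cpd, 30 min RT, dark; add CD47-His 12.5 nM, 30 min; add Ni-NTA/SAV beads 10 ug/mL, 30 min; AlphaScreen. Buffer PBS pH 7.4 + 0.05% IGEPAL CA-630. Non-biotinylated SIRPalpha as control inhibitor.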
Assay [4] has as its target Parathyroid hormone/parathyroid hormone-related peptide receptor (Homo sapiens) (UniProt Q03431). Briefly: qHTS for PTHR1 Agonists: Optimization Screen against the NCGC LOPAC library (AID 1347079).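 Further: GloSensor cAMP luminescence in HEK-293 GP2 cells expressing human PTHR1 with IBMX.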 Further: potency means the concentration at half of the fitted maximal effect. In short, it runs like this:
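Signal increase flags agonism. GP2 cells, derived from HEK-293, express human PTHR1 and a GloSensor cAMP construct.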

The subject of assay [5] is Zika virus NS2B-NS3 protease (unlinked). The experiment in a line: Optimization of GU AMC qHTS for Zika virus inhibitors: Unlinked NS2B-NS3 protease assay (AID 1347151). Further: nearly all actives have a fitted effect of over 80% in size. Further: potency means the concentration at half of the fitted maximal effect.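 On activity change, negative = inhibition: series mostly up to about 52 µM; 0% = no-inhibitor control and -100% = no-enzyme control.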 In a few lines:
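Noncovalent complex of NS2B hydrophilic domain and NS3 protease domain, 25 nM final, in 10 mM Tris-HCl pH 8.0, 0.01% Tween 20. AMC fluorescence change over 15 min at room temperature was fitted to a 4-parameter Hill equation.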

In assay [6] the test system is Zika virus NS2B-NS3 protease. The experiment in a line: Primary screen GU AMC qHTS for Zika virus inhibitors (AID 1347154). Further: nearly all actives have a fitted effect of over 70% in size. Further: potency means the concentration at half of the fitted maximal effect.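 On activity change, negative = inhibition: 0% = no-inhibitor control and -100% = no-enzyme control.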 In a few lines:
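Unlinked Zika NS2B hydrophilic domain–NS3 protease complex at 25 nM in 10 mM Tris-HCl pH 8.0, 0.01% Tween 20, with an AMC peptide substrate. Fluorescence change (340/450 nm) over 15 min at room temperature, normalized to controls, fitted to 4-parameter Hill.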

Assay [7] concerns the target N-terminal Xaa-Pro-Lys N-methyltransferase 1 (Homo sapiens) (UniProt Q9BV86). Briefly: qHTS Assay for Inhibitors of N-terminal methyltransferase 1 (NTMT1): LOPAC validation of the NTMT1 SAHH-coupled ThioGlo3 Assay (AID 1347143).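 Further: SAH from peptide methylation measured as thiol fluorescence via SAHH coupling and ThioGlo3; nearly all actives have a fitted effect of over 70% in size.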 Further: potency means the concentration at half of the fitted maximal effect. On activity change, negative = inhibition: on the % scale 0 is the no-effect control and ±100 the full control effect. In short, it runs like this: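 Steps: dispense 125nM NTMT1; pin-transfer test compounds at several concentrations, with 1uM RCC1-6 peptide as control; incubate 1 min; start with reagent holding 100uM SAM, 10uM SAHH, 15uM ThioGlo3; read at 0 and 30 min.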

In assay [8] the test system is Zika virus NS2B-NS3 protease (linked construct). The experiment in a line: Confirmatory screen NINDS AMC qHTS for Zika virus inhibitors (AID 1347152).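 Further: AMC fluorescence gain from cleaved Bz-Nle-KRR-AMC substrate over 15 min; top concentration of the series differs between compounds; 0% = no-inhibitor control and -100% = no-enzyme control; nearly all actives have a fitted effect of over 70% in size.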 In a few lines: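 Purified NS2B-NS3 protease with NS2B hydrophilic domain linked to NS3 protease domain by flexible linker, 1 nM final in 10 mM Tris-HCl pH 8.0, 0.01% Tween 20. Compounds preincubated 15 min, room temperature; Bz-Nle-KRR-AMC 10 microM (Km 18.3 µM); 15-min fluorescence change, 4-parameter Hill fit.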
For orientation: qHTS replaces the single test concentration by a dilution series.

For assay [9], the system named is Zika virus NS2B-NS3 protease (unlinked complex). Briefly: Confirmatory screen GU AMC qHTS for Zika virus inhibitors (AID 1347153). Further: nearly all actives have a fitted effect of over 70% in size. In a few lines: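 Unlinked NS2B-NS3 complex (25 nM) in 10 mM Tris-HCl pH 8.0, 0.01% Tween 20 preincubated 15 min with compound, then 10 microM Bz-Nle-KRR-AMC (Km 18.3 µM). Fluorescence change over 15 min, normalized, Hill-fitted.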

Values without a mark were called inactive. Records with an inconclusive call do not appear. The source made the active and inactive calls. Unless noted, the call rests on the fitted dose curve; in most records, active means well fitted curve in the direction sought with a large enough effect; inconclusive means small, poorly fitted or top-dose-only effect, or another doubt; inactive means no such curve, though single readings can be large; an effect the other way counts as inactive or inconclusive. Residues, ends and D or L forms follow the SMILES beside them. *: point of attachment. Cbz = O=C(OCc1ccccc1)*

T1 sequence (P78324 whole entry, looked up, the tested form may be a part): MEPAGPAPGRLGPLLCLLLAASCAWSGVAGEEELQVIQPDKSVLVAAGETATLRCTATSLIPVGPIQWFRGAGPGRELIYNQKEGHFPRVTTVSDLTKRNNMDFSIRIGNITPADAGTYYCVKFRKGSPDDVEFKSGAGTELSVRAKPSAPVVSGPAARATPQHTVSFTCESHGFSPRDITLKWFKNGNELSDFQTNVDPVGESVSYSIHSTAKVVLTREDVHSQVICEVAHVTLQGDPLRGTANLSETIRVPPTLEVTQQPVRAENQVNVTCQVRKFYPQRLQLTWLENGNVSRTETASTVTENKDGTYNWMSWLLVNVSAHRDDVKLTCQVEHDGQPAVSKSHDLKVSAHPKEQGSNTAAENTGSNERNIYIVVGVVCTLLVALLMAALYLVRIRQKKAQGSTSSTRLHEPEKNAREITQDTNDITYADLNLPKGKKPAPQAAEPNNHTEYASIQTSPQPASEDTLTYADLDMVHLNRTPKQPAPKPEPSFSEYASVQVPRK
T1 sequence (Q08722 whole entry, looked up, the tested form may be a part): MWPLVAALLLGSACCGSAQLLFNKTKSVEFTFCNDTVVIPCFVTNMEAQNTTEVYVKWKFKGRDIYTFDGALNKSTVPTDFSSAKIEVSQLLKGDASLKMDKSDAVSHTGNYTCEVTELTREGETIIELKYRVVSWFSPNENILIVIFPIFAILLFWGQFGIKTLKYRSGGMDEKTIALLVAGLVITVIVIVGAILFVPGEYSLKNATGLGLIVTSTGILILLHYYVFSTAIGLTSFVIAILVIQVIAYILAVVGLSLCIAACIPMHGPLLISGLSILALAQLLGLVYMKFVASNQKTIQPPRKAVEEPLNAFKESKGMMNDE
Chain of N-terminal Xaa-Pro-Lys N-methyltransferase 1 (Homo sapiens) (Q9BV86 whole entry, looked up): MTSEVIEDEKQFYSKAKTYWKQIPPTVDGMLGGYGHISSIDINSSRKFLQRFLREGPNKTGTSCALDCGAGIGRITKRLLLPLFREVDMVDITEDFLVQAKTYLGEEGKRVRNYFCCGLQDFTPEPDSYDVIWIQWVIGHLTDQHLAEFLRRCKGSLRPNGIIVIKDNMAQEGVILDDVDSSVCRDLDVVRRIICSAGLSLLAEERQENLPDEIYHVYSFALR
Chain of Parathyroid hormone/parathyroid hormone-related peptide receptor (Homo sapiens) (Q03431 whole entry, looked up): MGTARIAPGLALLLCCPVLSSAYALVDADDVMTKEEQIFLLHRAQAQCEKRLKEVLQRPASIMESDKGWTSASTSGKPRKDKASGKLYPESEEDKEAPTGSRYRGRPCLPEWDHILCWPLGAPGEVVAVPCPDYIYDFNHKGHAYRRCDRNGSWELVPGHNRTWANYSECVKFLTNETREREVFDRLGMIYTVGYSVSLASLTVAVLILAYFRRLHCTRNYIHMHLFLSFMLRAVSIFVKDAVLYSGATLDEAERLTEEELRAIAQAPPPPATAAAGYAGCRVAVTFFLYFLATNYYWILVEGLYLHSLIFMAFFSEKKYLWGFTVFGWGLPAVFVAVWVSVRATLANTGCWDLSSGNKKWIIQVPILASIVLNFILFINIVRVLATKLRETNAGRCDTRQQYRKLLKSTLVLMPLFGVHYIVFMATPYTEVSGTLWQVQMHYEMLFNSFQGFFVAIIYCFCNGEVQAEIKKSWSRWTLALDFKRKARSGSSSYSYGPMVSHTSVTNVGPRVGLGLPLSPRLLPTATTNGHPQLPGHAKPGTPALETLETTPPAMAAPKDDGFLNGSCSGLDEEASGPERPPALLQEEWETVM

As for `O=C1Nc2ccc(I)cc2/C1=C/c1cc(Br)c(O)c(Br)c1`, the Potency entry in assay [1], in [4] and in assay [6] was “inactive” throughout. Also, the outcome in [2] was inactive. For the same molecule, the Potency is 14.7 µM (active) in [3] and 5.97 µM (active) in assay [5].
Take `CCCCCCCCCCC(C)(C)C(=O)Nc1c(OC)cc(OC)cc1OC`: the Potency result in [1], in assay [3], in assay [4] and in assay [6] was “inactive” in each case. Moreover, the outcome in assay [2] was inactive.
For the molecule `CC(C)[C@H](NC(=O)OCc1ccccc1)C(=O)N[C@H](C=O)Cc1ccccc1` (Cbz-Val-Phe-aldehyde), the Potency entry in [1], in assay [3], in assay [7] and in [6] was “inactive” each time. For the same molecule, in [2], the outcome was inactive.
In the case of `CC1C(=O)N(C)C(=O)c2nc[nH]c21` (stereo unspecified), the Potency entry in assay [1], in assay [3], in [7] and in assay [5] was “inactive” in each case. The result in assay [2] was inactive.
As for `CCCn1c(=O)c2c(ncn2C)n(CCC)c1=O`, the Potency result in assay [1], in assay [3], in assay [7], in [5] and in assay [6] was “inactive” in each case. In addition, the outcome in [2] was inactive.
Regarding `CC(C)C[C@H](NC(=O)[C@H](O)[C@H](N)Cc1ccccc1)C(=O)O`, the Potency result in assay [1], in [4], in assay [7] and in assay [5] was “inactive” in each case. Also, in [2], the outcome was inactive.
Take `CN[C@H](CC(=O)O)C(=O)O`: the Potency result in [1], in assay [4], in assay [7], in [5] and in assay [6] was “inactive” in each case. Moreover, the result in [2] was inactive.
In the case of `CCCCS(=N)(=O)CC[C@H](N)C(=O)O` (stereo partly specified), the Potency entry in [1], in assay [4], in assay [7] and in assay [5] was “inactive” throughout. The result in [2] was inactive.
Turning to `O[Si](CCCN1CCCCC1)(c1ccc(F)cc1)C1CCCCC1` (stereo unspecified), the Potency result in [1], in assay [4], in [7] and in assay [5] was “inactive” throughout. Also, in assay [2], the result was inactive.
Regarding `CC(N)(C(=O)O)c1ccc(C(=O)O)cc1` (stereo unspecified), the Potency result in assay [1], in assay [4], in [7], in [5] and in [6] was “inactive” in each case. Also, the result in assay [2] was inactive.
For the molecule `O=C(O)C1CN(CCCP(=O)(O)O)CCN1` (stereo unspecified), the Potency result in assay [1], in assay [4], in [7] and in [5] was “inactive” each time. Further, the result in assay [2] was inactive.
On to `Nc1nc2ccc(Cl)cc2c2nc(-c3ccco3)nn12`, for which the Potency result in [1], in assay [8], in assay [9] and in [6] was “inactive” each time. In addition, in assay [2], the result was inactive. Further, the results for the Potency in [4] and in assay [7] were 6.7 µM (active) and 12.6 µM (active), respectively.
As to `Nc1ncnc2c1ncn2C1CCCO1` (stereo unspecified), the Potency entry in assay [1], in assay [4], in [7], in assay [5] and in [6] was “inactive” throughout. Further, the result in [2] was inactive.
`CCCCCCCCCCC/C=C\C(C)(C)/C=C\CCCC(=O)O`: the Potency entry in [1], in assay [4] and in assay [7] was “inactive” throughout. In addition, the result in [2] was inactive. In addition, in assay [5], the Potency was 6.7 µM (active). For the same molecule, the activity change, negative = inhibition in [6] is 13.4% [at 6.83 µM].
In the case of `CCCn1c(=O)c(C)cn2nc(N)nc12`, the Potency entry in assay [1] and in assay [4] was “inactive” throughout. Also, the outcome in assay [2] was inactive. Moreover, the Potency in assay [7] is 39.8 µM (active); in assay [5], 29.9 µM (active); in [6], 26.7 µM (active).
With `Cn1ccnc1`, the Potency result in assay [1], in [4], in [7] and in assay [5] was “inactive” each time. The outcome in [2] was inactive.
As for `COC(=O)C(C)(N)Cc1ccc(O)cc1` (stereo unspecified), the Potency result in assay [1], in assay [4], in assay [7] and in [5] was “inactive” each time. Besides, the result in assay [2] was inactive.
For the molecule `O=C(O)/C=C/c1cnc[nH]1`, the Potency result in [1], in assay [4], in assay [7] and in assay [5] was “inactive” throughout. Further, the result in assay [2] was inactive.
Take `COc1cc(/C=C(\C#N)C(=O)Nc2nnc(C(F)(F)F)s2)ccc1OCc1ccc(C(F)(F)F)cc1C(F)(F)F`: the Potency result in assay [1] and in assay [4] was “inactive” throughout. The result in assay [2] was inactive. Further, the Potency in assay [7] was 56.2 µM (active); in [9] it was 15.2 µM (active).
In the case of `[N-]=[N+]=Nc1ccc(C(=O)CSC[C@H](NC(=O)CC[C@H](N)C(=O)O)C(=O)NCC(=O)O)cc1`, the Potency entry in assay [1], in [4] and in [7] was “inactive” throughout. The outcome in [2] was inactive. Moreover, in assay [5], the Potency was 7.52 µM (active).
Consider `COc1ccc2c(c1)CCC1C2CC[C@@]2(C)C1CC[C@@H]2NCCCCCCN1C(=O)C=CC1=O` (stereo partly specified), for which the Potency result in assay [1], in assay [4], in assay [7] and in assay [5] was “inactive” in each case. Besides, in [2], the result was inactive.
In the case of `Nn1nnc2ccccc21`, the Potency entry in assay [1], in assay [4], in assay [7] and in assay [5] was “inactive” each time. For the same molecule, the outcome in [2] was inactive.
In the case of `c1ccc(C(NCCNC(c2ccccc2)c2ccccc2)c2ccccc2)cc1`, the Potency entry in assay [1], in assay [4] and in assay [5] was “inactive” each time. The outcome in assay [2] was inactive.
For `C[N+](C)(C)CC=O`, the Potency result in assay [1], in assay [7] and in [5] was “inactive” in each case. The result in assay [2] was inactive.
For `CSC(N)=NCCC[C@H](N)C(=O)O`, the Potency entry in assay [1], in assay [4], in [7] and in [5] was “inactive” each time. Moreover, the result in assay [2] was inactive.
For `CN1CCCC1CCOC(C)(c1ccccc1)c1ccc(Cl)cc1` (stereo unspecified), the Potency result in [1], in [4] and in [5] was “inactive” each time. Moreover, the result in [2] was inactive.
Consider `O=C(O)C1CCCNC1` (stereo unspecified), for which the Potency result in assay [1], in assay [4], in [7] and in [5] was “inactive” each time. For the same molecule, the outcome in assay [2] was inactive.
Regarding `COc1ccc(NC(=O)c2ccc(-c3ccc(-c4noc(C)n4)cc3C)cc2)cc1N1CCN(C)CC1`, the Potency entry in [1], in [4], in assay [5] and in assay [6] was “inactive” each time. In [2], the result was inactive.
As to `O=C(O)c1cc2cc(F)ccc2[nH]1`, the Potency result in assay [1] and in assay [4] was “inactive” in each case. Moreover, in assay [2], the outcome was inactive. In addition, the figures for the Potency in assay [7] and in assay [5] were 56.2 µM (active) and 26.7 µM (active), respectively.
Turning to `NC1(C(=O)O)CCc2cc(C(=O)O)ccc21` (stereo unspecified), the Potency result in assay [1], in assay [3] and in assay [6] was “inactive” each time. The outcome in assay [2] was inactive. Moreover, the Potency in [7] is 50.1 µM (active).

These data come from PubChem BioAssay (NCATS).
